Source: PubChem BioAssay (National Center for Advancing Translational Sciences (NCATS))
Rows were chosen to be rich in hits. Some 0.99% of all compounds tested hit in one or more screens of this group.
TRPML1 agonist – human mucolipin-1 channel agonism. AID 624414. Q9GZU1. actives 0.12% (n = 410,000). TRPML1-expressing cells, Ca2+ dye fluorescence, FDSS. activation, % (concentration not given with the values); in the data active means activation above about 50%; inconclusive means mostly about 30% to 49%; further: 0% is about no effect
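Calcium fluorescence on an FDSS kinetic reader gave the read-out. Tet-induced TRPML1-DL cells were plated overnight, dye-loaded (Ca8 with quencher, 45-90 min, room temperature, dark), then read 110 s after compound addition, and again 110 s after 4uM final 54-4 (EC80).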
TRPV1 potentiator – potentiators of human vanilloid receptor 1 (TRPV1). actives 0.02% (n = 320,000). TRPV1-expressing cells, Fluo-8 calcium influx, capsaicin EC20 potentiation. AID 540277. potentiation, % at 8.33 µM; in the data active means potentiation above about 80%; inconclusive means between about 30% and that limit; further: 0% is about no effect
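Cells expressing TRPV1 were dye-loaded with Fluo-8 and read kinetically: 10 s baseline, 3 min after compound (agonist portion), then 2 min after EC20 capsaicin (allosteric enhancer portion). Calcium-bound dye fluorescence at 480/520 nm.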
TRHR enhancer – allosterically enhances the human TRH receptor. P34981. TRHR cells, fluo-8 calcium fluorescence, EC20 TRH enhancement. enhancement, % at 2 µM. actives 0.66% (n = 360,000). AID 493056; in the data active means enhancement above about 30%; further: 0% is about no effect
Target sequence (P34981 whole entry, looked up): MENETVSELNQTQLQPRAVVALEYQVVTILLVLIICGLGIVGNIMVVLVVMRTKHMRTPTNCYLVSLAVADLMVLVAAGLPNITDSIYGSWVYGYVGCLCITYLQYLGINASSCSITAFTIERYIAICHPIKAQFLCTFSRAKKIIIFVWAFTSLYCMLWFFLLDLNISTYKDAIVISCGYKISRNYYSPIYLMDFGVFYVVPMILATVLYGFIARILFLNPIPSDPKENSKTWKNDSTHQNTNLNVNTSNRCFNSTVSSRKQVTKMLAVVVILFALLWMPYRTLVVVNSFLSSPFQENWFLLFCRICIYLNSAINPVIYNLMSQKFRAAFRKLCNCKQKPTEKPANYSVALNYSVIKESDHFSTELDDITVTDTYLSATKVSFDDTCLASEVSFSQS
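Enhancer read-out: after compound pinning and an initial kinetic agonist-mode read, an EC20 of TRH (10 nM final) was injected and fluo-8 calcium signal (Ex 480/Em 530) followed at 1 s/cycle for 100 cycles in TRHR-expressing cells.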
TRPML1 inh – blocks the human TRPML1 channel; activity change, negative = inhibition, % (test concentration not listed); actives 0.02% (n = 390,000); TRPML1-inducible cells, Ca2+ dye fluorescence, FDSS; stronger effect = lower value; inhibition of EC80 agonist-evoked calcium signal; Q9GZU1; AID 624415; in the data active means activity change below about -50%; inconclusive means between about -30% and that limit;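 further: stimulus is agonist 54-4 at its EC80 concentration; on the % scale 0 is the no-effect control and ±100 the full control effect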
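Tet-induced TRPML1-DL cells loaded with Ca8 no-wash calcium dye were read kinetically on FDSS. Compound addition was followed by EC80 agonist 54-4 (4 uM final); inhibition was read over 110 s.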
TRPV1 ag – agonists of human vanilloid receptor 1 (TRPV1); Q8NER1; TRPV1-expressing cells, Fluo-8 calcium influx, agonist mode; activation, % at 8.33 µM; actives 0.19% (n = 320,000); AID 540275; in the data active means activation above about 80%; inconclusive means between about 30% and that limit; further: 0% is about no effect
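Fluo-8 calcium influx in TRPV1-expressing cells, kinetic read (ex 480/em 520 nm). Compound added and read 3 min for agonist activity, followed by capsaicin at EC20 final and 2 min further read for enhancement.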
TRHR agonist – agonists of human TRH receptor; TRHR cells, calcium flux fluo-8, FDSS agonist mode; P34981; activation, % at 2 µM; actives 0.18% (n = 360,000); AID 493084; in the data active means activation above about 30%; further: 0% is about no effect
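Read-out: compound-evoked intracellular calcium rise in TRHR cells, fluo-8 dye, kinetic FDSS fluorescence at 1 s/cycle following a 10-cycle baseline. Cells cultured overnight before dye loading (30 min–1.5 h, RT).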
Active calls of the source: *; ? = inconclusive; · = no result shown.

SMILES	TRPML1 agonist	TRPV1 potentiator	TRHR enhancer	TRPML1 inh	TRPV1 ag	TRHR agonist
CCCCC(=O)OCC(=O)c1[nH]c(C)c(C(C)=O)c1C	0	-19	35*	56	27	0
O=C(N1CCOCC1)C12CC3CC(C1)CC(n1cnc(Cl)n1)(C3)C2	1	-9	32*	35	1	0
CCOc1ncccc1C(=O)OCC(=O)Nc1cccc(C(C)=O)c1	4	10	-9	25	-1	-1
COc1cc(OC)c(/C=C/c2cc3ccccc3c[n+]2C)c(OC)c1	0	·	·	·	·	·
CCOc1ccc(NC(=O)NC(C)c2c(-n3cccc3)sc3c2CCN(CC)C3)cc1 (configuration not stated)	12	·	31*	1	·	10
COc1ccc(N2CCN(C(=O)COC(=O)Cc3ccc(F)cc3)CC2)cc1	0	-12	2	13	3	-1
Cc1cc(N2CCCC2)c(F)cc1/C=C\[N+](=O)[O-]	52*	28	1	-3	-6	0
Cc1ccc2c(c1C)-c1c(ccc(C)c1C)C(=O)C2=O	13	·	·	-9	·	·
CC(=O)Nc1sc(/C(C#N)=C\c2cccc(Cl)c2)nc1-c1ccc(C)cc1	77*	14	-4	-23	?	67*
O=c1cc(N2CCCCC2)c(-c2ccccc2)nn1Cc1ccccc1	3	2	7	-8	81*	0
Cc1cccc(NC(=O)CCn2nc(C)c3c(C)n(-c4ccccc4)nc3c2=O)c1C	-1	·	4	5	·	0
Cc1cc(C(=O)CN2C(=O)c3ccccc3C2=O)c(C)n1Cc1cccs1	1	-8	0	-12	18	1
O=C(CSc1nc2c([nH]c3ccccc32)c(=O)n1-c1ccc(Cl)cc1)N1CCOCC1	1	·	-2	40	·	-1
CCC(C)NC(=O)C1=CCN(S(=O)(=O)c2ccc(C)cc2)CC1 (configuration not stated)	0	4	-3	-54*	-3	0
O=C(Nc1ccc(N2CCOCC2)cc1)c1ccc2ncsc2c1	0	·	·	12	·	·
CC(C)(C)OC(=O)N1CCC(c2c(C(=O)N3CCN(c4ncccn4)CC3)cnn2-c2ccc(F)cc2F)CC1	1	·	-6	23	·	0
COc1ccc(OC)c(NC(=O)CCCc2nnc3n(C(C)C)c(=O)c4sccc4n23)c1	0	·	-10	19	·	0
O=C1CN(S(=O)(=O)c2ccc3c(c2)OCCO3)CCN1S(=O)(=O)c1c(F)cccc1F	·	·	-3	·	·	-1
CCCOc1ccc(/C=C2\SC(=S)N(CC3CCCO3)C2=O)cc1 (configuration not stated)	0	-4	-4	22	3	1
COc1cccc2cc(C(=O)CS(=O)(=O)c3ccc(Cl)cc3)c(=O)oc12	1	?	34*	4	0	1
CCOc1ccc(NC(=O)CN2CCN(CC(=O)Nc3ccc(Cl)c(C(F)(F)F)c3)CC2)cc1	0	24	36*	0	7	1
NC(=O)c1ccc(C(=O)N/N=C/c2cccc(Oc3ccccc3)c2)cc1	1	4	36*	-9	4	1
CCCOC(=O)C(=O)NNc1ccccc1	1	29	32*	-3	2	0
Nc1ccc(-c2c3ccc(=O)cc-3oc3cc(O)ccc23)cc1C(=O)O	65*	-21	22	-11	93*	152*
CC(C)(C)S(=O)(=O)c1cnc(-c2ccc(Cl)cc2)nc1N	74*	·	0	-17	·	1
SMILES	TRPML1 agonist	TRPV1 potentiator	TRHR enhancer	TRPML1 inh	TRPV1 ag	TRHR agonist
Cc1ccc(S(=O)(=O)N2CCOCC2)cc1NC(=O)c1cc2c(s1)CCC2	1	-9	-3	-1	?	-1
COc1ccccc1NC(=O)C(OC(=O)CNC(=O)c1ccccc1)c1ccccc1 (configuration not stated)	·	·	-5	·	·	-2
Cc1cc(C)c(NC(=O)CN2CCN(C)CC2)c(C)c1	0	18	32*	-1	-5	-1
COc1ccc(Nc2c(-c3ccc(OC)cc3)nc3cnccn23)cc1	0	-12	34*	26	3	-1
Cc1cc(C)c2nc(-c3cccc(Cl)c3)c(C)c(C(=O)N3CCOCC3)c2c1	0	-28	33*	-5	-9	0
Nc1ccc2c(c1)Cc1cc([N+](=O)[O-])ccc1-2	?	10	5	-22	17	44*
Cc1cccc(-c2nc(CN3CCCC(C(=O)NCCc4ccc(Cl)cc4)C3)c(C)o2)c1 (configuration not stated)	1	·	34*	-18	·	1
Cc1cc(C=O)cc(C)c1[N+](=O)[O-]	-1	·	·	·	·	·
Cc1ccc(C(=O)COC(=O)c2cc(-c3ccc(Cl)cc3)nc3ccccc23)cc1	-1	·	-1	6	·	1
c1ccc(Oc2ccc(-c3ccnc4nc(N5CCOCC5)nn34)cc2)cc1	5	-4	33*	50	?	-2
Cc1ccc(S(=O)(=O)NCC(=O)NC2CCCC2)cc1	0	-9	-1	1	-3	0
Cc1cc2oc(C(=O)Nc3cccnc3)c(C)c2cc1C	0	0	-5	14	85*	0
CC1=CC2=NC(=O)/C(=C/c3coc4ccc(Cl)cc4c3=O)C(=N)N2O1	?	·	28	-8	·	185*
CC(C)n1ncc2c(C(=O)Nc3ccc(S(N)(=O)=O)cc3)cc(C3CC3)nc21	4	-6	1	-7	81*	0
CCNc1nc2c(c(=O)n(Cc3ccccc3)c(=O)n2C)n1Cc1ccccc1	-1	11	39*	2	9	0
O=C(O)CCC(=O)N1N=C(c2cccs2)CC1c1cn(-c2ccccc2)nc1-c1ccccc1 (configuration not stated)	0	-5	34*	-1	22	0
CCOc1ccccc1C(=O)Nc1c(C(=O)Nc2ccc(F)cc2)oc2ccccc12	0	·	43*	28	·	1
Cc1ccc(S(=O)(=O)N2CCOC23CCN(C(=O)c2cc(Cl)ccc2Cl)CC3)cc1	-1	2	-4	-3	6	0
Cc1cc(-c2n[nH]c(=S)n2/N=C/c2ccc(C)o2)n[nH]1	2	1	40*	18	1	0
CC(=O)c1cccc(NC(=O)c2ccc(OC3CSC3)cc2)c1	-1	-6	-5	-3	113*	1
COc1cc2c(C(=O)N3CCOCC3)c(CSc3ccccc3)n(C)c2cc1Br	6	102*	4	74	?	0
Cn1cc(CN2CCN(CCO)CC2)c(-c2ccc(Oc3ccccc3)cc2)n1	-1	0	6	11	-7	1
